# Compound activity as filed in PubChem.
# In the library only some 22% were active in any assay of this set; here they are far more common.
# CYP2C19 activ – cytochrome P450 2C19 (human) activation; AID 1025; 96,000 tested, under 10 active; activation factor at 5 µM; recombinant CYP2C19, luciferin-H EGE luminescence; active compounds read high; 0 = fully inhibited enzyme, 1 = untreated enzyme; P33261;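 active = activation factor of at least 2 at 5 µM in the primary screen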;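 note: 0 = wells with 2.5 mM tranylcypromine and 1 = vehicle-only wells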
# Target sequence (P33261 whole entry, looked up): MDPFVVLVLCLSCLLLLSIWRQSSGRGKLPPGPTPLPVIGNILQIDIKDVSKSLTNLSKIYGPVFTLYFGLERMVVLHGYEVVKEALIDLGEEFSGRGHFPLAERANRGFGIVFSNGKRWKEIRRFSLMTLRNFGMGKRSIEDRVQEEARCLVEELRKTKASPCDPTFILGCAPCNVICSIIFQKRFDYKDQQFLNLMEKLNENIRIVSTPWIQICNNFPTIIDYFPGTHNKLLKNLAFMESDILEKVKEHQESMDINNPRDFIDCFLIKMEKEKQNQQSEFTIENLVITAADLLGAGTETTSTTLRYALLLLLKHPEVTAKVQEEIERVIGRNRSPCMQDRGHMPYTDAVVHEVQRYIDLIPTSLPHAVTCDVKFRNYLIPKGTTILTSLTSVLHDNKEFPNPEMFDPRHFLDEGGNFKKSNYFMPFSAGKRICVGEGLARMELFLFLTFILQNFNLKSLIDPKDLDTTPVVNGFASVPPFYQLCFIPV
# CYP2C19 inh – blocks human cytochrome P450 2C19. CYP2C19 Supersomes, luciferin-H EGE luminescence, 30 min. AID 778. inhibition, % at 5 µM. P33261. 21% of 96,000 active;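 active = CYP2C19 inhibition above a set limit at 5 µM in the primary screen, cut at about 50% in these data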;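 note: plate controls were negative control wells for no effect and 2.5 mM tranylcypromine positive control for full effect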
# CYP2C9 act – activators of human CYP2C9; P11712; activation factor at 5 µM; 1.4% of 96,000 active; recombinant CYP2C9, luciferin-H conversion, luminescence; active compounds read high; factor 1 = untreated enzyme, 0 = blocked;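 active = activation factor of 2 or more for CYP2C9 at a 5 µM dose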;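 note: 0 = sulfaphenazole-blocked wells and 1 = vehicle-only wells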
# Measles CPE – protection of cells from measles virus. protection (pct of control), % at 4 µM. Measles virus-infected cells, CPE protection, absorbance. 1.5% of 140,000 active; in the data active = protection mostly above about 24%, no sharp cut-off; inactive = mostly below about 26%
# CYP2C9 inhib – blocks human cytochrome P450 2C9; P11712; CYP2C9 Supersomes, luciferin-H conversion, luminescence; inhibition, % at 5 µM; 20% of 96,000 active; AID 777;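 active = blocking of liver enzyme CYP2C9 beyond about 50% at 5 µM, limit read from the data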
# Numbers without * were called inactive; / = no result shown.
SMILES,CYP2C19 activ,CYP2C19 inh,CYP2C9 act,Measles CPE,CYP2C9 inhib
COc1ccc(-c2ocnc2C(=O)Nc2ccccc2N2CCCCC2)cc1,0.7,33,0.4,15,57*
COc1cc2c(C(=O)O)c(C)n(CC(C)C)c2c2ccccc12,1.2,-21,1,6,3
O=C(CCCN1C(=O)c2ccccc2C1=O)NCCC1=CCCCC1,0.8,19,0.4,4,62*
CN1CCc2c(sc3nc(SCC(=O)N4CCOCC4)nc(N)c23)C1,0.9,7,0.8,4,18
Cc1ccccc1Nc1nc(CSc2nnc(-c3ccoc3C)n2C)cs1,0.1,86*,0.1,4,88*
CCOC(=O)c1cc(-c2ccccc2)n(CCC(=O)N2CCN(c3ccc(OC)cc3)CC2)c1C,/,/,/,8,/
CCCc1cc(C(=O)N2CCN(S(=O)(=O)c3ccc(OC)c(OC)c3)CC2)cs1,0.8,15,1.5,3,-45
Cc1c([N+](=O)[O-])cc(C(=O)Oc2ccc(Br)cc2C(=S)N2CCCCC2)cc1[N+](=O)[O-],0.5,54*,0.7,14,33
CCn1c(C)nc2cc(C(=O)NNS(=O)(=O)c3c(C)c(C)cc(C)c3C)ccc21,0.5,55*,1,18,-2
Cc1csc(=NC(=O)c2ccccc2)n1Cc1ccco1,0.3,72*,0.6,9,37
CCOC(=O)c1c(NC(=O)CCC(=O)N2CCOCC2)sc2c1CC(C)(C)OC2,0.7,27,1.2,18,-19
COc1cc(CNn2c(C)n[nH]c2=S)cc(Br)c1OCc1ccc(F)cc1,/,/,/,9,/
CCCOC(=O)C1=C(C)NC2=C(C(=O)CCC2)C1c1ccc(N(C)C)cc1 (configuration not stated),0.8,22,0.4,18,56*
Cc1cccc(-c2cc(C(=O)Nc3ccc4c(c3)OCCO4)c3ccccc3n2)c1,0.8,23,0.4,8,60*
O=C(c1cccs1)N1CCC(c2nc3c(nnn3Cc3ccccc3)c(=O)[nH]2)CC1,0.9,9,0.4,13,59*
NC(=O)NCc1ccc(Cl)cc1,1.1,-13,1,23,-5
CCN1CCCC1CNC(=O)CSc1cc(=O)n(CC)c2ccccc12 (configuration not stated),1.1,-7,0.9,2,6
O=C(CCCn1c(=O)[nH]c2ccccc2c1=O)N1CCN(c2ccccn2)CC1,/,/,/,4,/
CN(Cc1ccccc1)C(=O)CN1C(=O)C2C3C=CC(C3)C2C1=O (configuration not stated),/,/,/,2,/
COc1ccc(OC)c(NC(=O)NCc2ccc(F)cc2)c1,0,99*,0.7,8,28
CCn1nc(CC(=O)Nc2nnc(CC(=O)N3CCCC3)s2)c2ccccc2c1=O,0.9,14,0.8,4,25
CSC1=N/C(=C\c2ccc(C)s2)C(=O)S1,/,/,/,5,/
Cc1ccc(/C=N/NC(=O)c2csc3c2CCCC3)cc1,0.9,7,1.4,6,-41
O=C(CCc1nc(-c2ccccc2)no1)NCC1CCCO1 (configuration not stated),1.1,-8,1.2,2,-16
Cc1cc(NC(=O)COC(=O)C(Cc2ccccc2)NC(=O)c2ccco2)no1 (configuration not stated),1,4,0.9,/,5
SMILES,CYP2C19 activ,CYP2C19 inh,CYP2C9 act,Measles CPE,CYP2C9 inhib
COc1ccc(NC(=S)N2CCC(c3nc4ccccc4[nH]3)CC2)c(OC)c1,0.8,22,0.4,5,59*
CCCCc1nnc(NC(=O)C2CC(=O)N(c3ccc4c(c3)OCCO4)C2)s1 (configuration not stated),/,/,/,14,/
O=C(c1csc2c1CCCC2)N1CCN(c2ccccc2)CC1,0.9,14,2*,6,-102
N#Cc1c(NC(=O)CSc2n[nH]c(N)n2)oc(-c2ccccc2)c1-c1ccccc1,0.8,18,0.5,20,51*
Cc1cccc(-n2c(SCC(=O)Nc3nonc3C)nnc2-c2ccoc2C)c1,0.6,45,0.5,9,54*
CCCS(=O)(=O)c1c(S(=O)(=O)CCC)c2c(N)cccn2c1C(=O)c1ccc(Br)cc1,/,/,/,6,/
Cc1ccc(-c2nc3cnccn3c2Nc2ccc3c(c2)OCCO3)o1,0.1,87*,0.3,6,72*
COc1ccc(Oc2coc3cc(OCC(=O)N4CCCCC4)ccc3c2=O)cc1,/,/,/,20,/
O=C(COC(=O)c1ccc(-c2ccc([N+](=O)[O-])cc2)o1)NC(=O)NC12CC3CC(CC(C3)C1)C2,/,/,/,6,/
CC1(C)CC(=O)C=C(Nc2ccccc2NC(=O)c2cnccn2)C1,1,0,0.6,6,42
C(=C\c1ccccc1)/C=N/n1cnnc1,0.2,84*,0.7,8,28
CC1=C(OC(=O)c2ccccc2)C(C)(C)C(c2ccccc2)OC1=O (configuration not stated),0.6,40,0.7,8,28
O=C(c1cccs1)N1CCN(CCCc2ccccc2)CC1,0.7,26,0.7,5,27
O=C(Nc1cnc2ccccn2c1=O)c1ccc(F)cc1,0.7,28,0.9,29,8
O=C(NC1CCCCCCC1)C1CCCN(S(=O)(=O)c2cnc[nH]2)C1 (configuration not stated),0.1,87*,0.5,17,55*
CCOC(=O)c1c(C)[nH]c(C(=O)COC(=O)C2(C)CC2(Cl)Cl)c1C (configuration not stated),0.8,24,0,12,99*
Cc1cccc(C)c1OCC(=O)NNC(=O)c1ccoc1C,0.9,13,1.3,7,-28
Cc1ccc(-c2nnc(N3CCN(C(=O)c4ccco4)CC3)c3ccccc23)cc1,0.3,68*,0.2,1,76*
CC(C)Cn1c(SCC(=O)c2c(N)n(C)c(=O)n(C)c2=O)nc2ccccc21,0.8,17,1.3,14,-27
O=C(Nc1ccc2c(c1)OCCO2)N1CCN(c2ccccc2)CC1,0.8,22,0.9,21,13
Cc1nc(/C=C/c2ccccc2)cc(/C=C/c2ccccc2)n1,0.9,9,0.6,16,42
O=C(CCc1ccccc1)NC(NC(=S)Nc1ccc(Br)cc1)C(Cl)(Cl)Cl (configuration not stated),0.7,30,0,23,97*
CCOC(=O)C1=C(C)NC(SCC(=O)Nc2nc(C)cs2)=C(C#N)C1c1cccs1 (configuration not stated),0.1,85*,0,13,96*
Cc1ccc(S(=O)(=O)NC2c3cccc4cccc(c34)C2Sc2n[nH]c(N)n2)cc1 (configuration not stated),/,/,/,15,/
COc1ccc(C2Nc3ccccc3C(=O)N2c2ccc(F)cc2)cc1CSc1ccccn1 (configuration not stated),/,/,/,8,/
COc1ccc(OCc2nc(C#N)c(N3CCN(c4ccc(OC)cc4)CC3)o2)cc1,/,/,/,2,/
CCOC(=O)c1nn(-c2cccc(OC)c2)c2nc(Nc3ccccc3)cc(=O)n12,/,/,/,5,/
CCC(=O)N1CCc2cc(S(=O)(=O)CCC(=O)Nc3cccc(F)c3)ccc21,0.9,7,0.9,25,9
